Screening results: PubChem, National Center for Advancing Translational Sciences (NCATS)
D3 ag – qHTS of D3 Dopamine Receptor Agonist: qHTS | D(3) dopamine receptor (Homo sapiens), P35462 | actives 0.58% (n = 410,000) | max activation, % | D3R DiscoveRx beta-arrestin cells, luminescence, 90 min; in the data active = max activation above about 30%; also: 0% is about no effect
Target sequence (P35462 whole entry, looked up): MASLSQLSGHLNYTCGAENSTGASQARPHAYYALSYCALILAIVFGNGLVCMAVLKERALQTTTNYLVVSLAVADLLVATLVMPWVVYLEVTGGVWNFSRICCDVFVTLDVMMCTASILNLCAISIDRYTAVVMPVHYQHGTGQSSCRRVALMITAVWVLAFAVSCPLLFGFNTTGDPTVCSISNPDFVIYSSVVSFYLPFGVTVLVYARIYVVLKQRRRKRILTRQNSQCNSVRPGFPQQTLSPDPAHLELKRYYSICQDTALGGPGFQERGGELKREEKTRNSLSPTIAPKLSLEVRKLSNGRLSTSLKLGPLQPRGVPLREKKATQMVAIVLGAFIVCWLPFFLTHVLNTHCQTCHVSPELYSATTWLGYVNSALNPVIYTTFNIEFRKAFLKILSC
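Agonist mode: compounds and dopamine controls were applied to plated cells for 90 min at 37 degrees C after an overnight attachment at 1500 cells/well. Luminescent read-out followed 30 - 60 minutes at room temperature with DiscoveRx detection reagent.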
DRD3 antagonist – qHTS of D3 Dopamine Receptor Antagonist: qHTS | D(3) dopamine receptor (Homo sapiens), P35462 | D3R cells, DiscoveRx beta-arrestin luminescence, antagonist mode; hits give low values | max response, negative = inhibition, % | actives 2.5% (n = 360,000); in the data active = max response below about -50%; inconclusive = no clear call, values can overlap the other calls; also: % is scaled to controls: 0 for no effect and ±100 for the full control effect
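Cells expressing the human receptor were seeded at 1500 cells/well, incubated overnight at 37 degrees C in 5% CO2, then exposed to library compounds with dopamine controls for 90 minutes at 37 degrees C before luminescent detection.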
TGFb inhibitor – qHTS for Inhibitors of TGF-b; AID 588855, 2011; actives 1.2% (n = 410,000); Potency, µM (highest dose often 46.1 µM), without a hit: top-dose activity, negative = inhibition, actives largely listed as inhibitors; HepG2 CAGA-GFP TGF-b/SMAD3 reporter, GFP fluorescence, 18 h; TGF-beta stimulated, 500 pg/mL final; also: potency is read from the fitted curve at half-maximal effect; % is scaled to controls: 0 for no effect and ±100 for the full control effect; nearly all actives have a fitted effect of over 65% in size
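HEPG2 CAGA-GFP cells (1000/well, DMEM with 1% FBS) were pre-incubated 2 h at 37 degrees C, given compound by pin tool, then stimulated with TGF-beta at 500 pg/mL final for 18 h before per-cell GFP fluorescence imaging.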
ATXN2 expr inh – Primary qHTS for Inhibitors of ATXN expression. HEK-293 ATXN2-luciferase reporter, luminescence, 24 h. Potency, µM (series often up to 57 µM), inactives show at the top dose activity change, negative = inhibition, most hits filed as inhibitors. actives 0.72% (n = 360,000). AID 1745845, 2022; also: potency is read from the fitted curve at half-maximal effect; % is scaled to controls: 0 for no effect and ±100 for the full control effect; nearly all actives have a fitted effect of over 55% in size
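ATXN2-luciferase reporter cells (luciferase flanked by upstream and downstream ATXN2 gene portions) were treated 24 h at 37 °C with compounds at up to 57 uM. SteadyGlo luminescence gave expression; GF-AFC fluorescence gave viability.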
ATXN viability – Viability Counterscreen for Primary qHTS for Inhibitors of ATXN expression. S2 cells (HEK-293 line with an ATXN2-luciferase reporter) viability, CellTiter-Fluor protease fluorescence, 24 h. Potency, µM (series often up to 56.7 µM), hits mostly cytotoxic. actives 0.49% (n = 400,000); also: potency is read from the fitted curve at half-maximal effect; nearly all actives have a fitted effect of over 40% in size
HepG2 tox – qHTS for Inhibitors of TGF-b: Cytotox Counterscreen; HepG2 CAGA-GFP viability, ATP luminescence, 18 h; Potency, µM (top dose mostly 46.1 µM), without a hit: top-dose activity change, negative = cytotoxicity, usual class: cytotoxic; actives 0.76% (n = 410,000); also: potency is read from the fitted curve at half-maximal effect
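CellTiter-Glo luminescence gave cytotoxicity after 18 hours at 37 degrees C. The cells were HepG2 CAGA-GFP in 1% FBS DMEM, stimulated with 500 pg/mL TGF-beta after compound addition. %Activity was normalised to no-cell wells (complete cell-killing) and DMSO (no toxicity), and curves were fitted and classified.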
Active calls of the source: *; ! = a repeat was not active; [ ] = dose if it differs, or a comment. Only some compounds are listed: those with a hit (about 4.7% of all), similar ones and a draw of the others. Unless noted, calls follow the shape of the dose curve; as a rule, active = well fitted curve in the direction sought with a large enough effect; inconclusive = small, poorly fitted or top-dose-only effect, or another doubt; inactive = no such curve, though single readings can be large; an effect the other way counts as inactive or inconclusive.

What do the screens show for `Cc1ccc(C(C)C)c(OCCN(C)C)c1`?
D3 ag: -7; DRD3 antagonist: -75*; TGFb inhibitor: -5%; ATXN2 expr inh: 14%; ATXN viability: inactive; HepG2 tox: -2%

How did O=C1CCN(CCc2ccccc2)CCN1[C@H](CSc1ccccc1)Cc1ccccc1 do in these assays?
D3 ag: -23; DRD3 antagonist: -22; TGFb inhibitor: inconclusive; ATXN2 expr inh: -26%; ATXN viability: inconclusive; HepG2 tox: -2%

How did Cn1c(NCCO)nc2c1c(=O)n(Cc1ccccc1Cl)c(=O)n2C do in these assays?
D3 ag: 5; TGFb inhibitor: 5%; ATXN2 expr inh: 2%; ATXN viability: inactive; HepG2 tox: 17%

Results for COc1ccc(S(=O)(=O)N2CCN(c3ccccc3OC)CC2)cc1OC ?
D3 ag: 0; DRD3 antagonist: 1; TGFb inhibitor: 0%; ATXN2 expr inh: -13%; ATXN viability: inactive; HepG2 tox: -3%

What do the screens show for `COc1nccnc1NS(=O)(=O)c1ccc(NC(=S)NC(=O)/C=C/c2ccccc2)cc1`?
D3 ag: -10; DRD3 antagonist: -63*; TGFb inhibitor: -5%; ATXN2 expr inh: -2%; ATXN viability: inactive; HepG2 tox: -4%

How did CC1(C)C(\C=C/C=C\C=C/C=C2/N(CCCCS(=O)(=O)O)c3ccc4ccccc4c3C2(C)C)=[N+](CCCCS(=O)(=O)[O-])c2ccc3ccccc3c21 do in these assays?
D3 ag: 10

Results for COc1ccc(C(=O)CSc2cc(C)[nH]c(=O)n2)cc1 ?
D3 ag: -3; DRD3 antagonist: -51*; TGFb inhibitor: -14%; ATXN viability: inactive; HepG2 tox: -4%

What do the screens show for `Cc1c(C)n(Cc2ccccc2)c2ccc(C(=O)OCCCN(C)C)cc12`?
D3 ag: -25; DRD3 antagonist: -18; TGFb inhibitor: inconclusive; ATXN2 expr inh: -31%; ATXN viability: inconclusive; HepG2 tox: 18µM*

Results for C/C=C1\COC(C(=O)NCc2ccccc2)(C(F)(F)F)C=C1C=C(C)C (stereo unspecified) ?
D3 ag: -9; DRD3 antagonist: -17; TGFb inhibitor: 11µM*!; ATXN2 expr inh: 6%; ATXN viability: inactive; HepG2 tox: -15%

What do the screens show for `Cc1ccc(C)c(Nc2cc(C(=O)NC3CCCC3)c3ccccc3n2)c1`?
D3 ag: -11; TGFb inhibitor: -3%; ATXN2 expr inh: 5%; ATXN viability: inactive; HepG2 tox: -1%

How did COc1ccc2c(c1)c(=O)c(C(=O)c1ccc(C)cc1)cn2Cc1ccccc1F do in these assays?
D3 ag: 2; TGFb inhibitor: inconclusive; ATXN2 expr inh: inconclusive; ATXN viability: 25µM*; HepG2 tox: -34%

Results for CN1CCN(c2nc(N3CCN(CCO)CC3)nc3ccccc23)CC1 ?
D3 ag: 3; DRD3 antagonist: 19; TGFb inhibitor: 13%; ATXN2 expr inh: -5%; ATXN viability: inconclusive; HepG2 tox: -14%

Results for COc1ccc(-c2cc(NCc3ccc(C)cc3)n3cnnc3n2)cc1 ?
D3 ag: 2; TGFb inhibitor: inconclusive; ATXN2 expr inh: inconclusive; ATXN viability: inconclusive; HepG2 tox: -36%

How did Cc1ccc(-n2cc(C(=O)OCc3ccc(F)c(F)c3)c3ccccc3c2=O)cc1 do in these assays?
D3 ag: 7; TGFb inhibitor: inconclusive; HepG2 tox: -4%

What do the screens show for `CCCCOC(=O)NC1CCc2cc(OC)c(OC)c(OC)c2-c2ccc(SC)c(=O)cc21` (stereo unspecified)?
D3 ag: -3; DRD3 antagonist: -9; TGFb inhibitor: -80%; ATXN2 expr inh: 1%; ATXN viability: 0.038µM*; HepG2 tox: 0%
